# Assay results as given in the supplement of paper PMC6555819.
# Tests used:
# Assay in all cases: PBM binding z-score (relative to random genomic background probes); higher = stronger binding; sequences stand for … in GC…GCGATTGACAGCGTAGAATGAAGG
# [1] = test system: PPARg:RXRa DBDmut IVT, anti-RXR (DBD mutation: RXRa K156A/R161A, NR concentration 270 nM, RXRa partner concentration 90 nM)
# How it was run: (§1)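 Binding z-scores were set against random background probes. The data came from custom Agilent 4×180K protein-binding microarrays carrying double-stranded probes with 34-nt variable regions, incubated 1 h with ligand-free nuclear receptor dimers. Partner-specific antibodies detected binding, and scanned fluorescence was regression-normalized.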
# [2] = test system: PPARg:RXRa IVT, anti-PPARg (NR concentration 270 nM, RXRa partner concentration 90 nM)
# How it was run: as §1
# [3] = test system: PPARg DBDmut:RXRa IVT, anti-PPARg (DBD mutation: PPARg1 K132A/R137A, NR concentration 270 nM, RXRa partner concentration 90 nM)
# How it was run: as §1
# [4] = test system: PPARg DBDmut IVT, anti-PPARg (DBD mutation: PPARg1 K132A/R137A, NR concentration 270 nM)
# How it was run: as §1
# [5] = test system: PPARg homodimer (NR concentration 180 nM)
# How it was run: as §1
# [6] = test system: PXR:RXRa (NR concentration 270 nM, RXRa partner concentration 90 nM)
# How it was run: as §1
# [7] = test system: PXR homodimer (NR concentration 270 nM)
# How it was run: as §1
# [8] = test system: RARa:RXR (NR concentration 270 nM, RXRa partner concentration 90 nM)
# How it was run: as §1
# [9] = test system: RARa homodimer (NR concentration 270 nM)
# How it was run: as §1
# [10] = test system: RARb:RXRa (NR concentration 270 nM, RXRa partner concentration 90 nM)
# How it was run: as §1
# [11] = test system: RARb homodimer (NR concentration 270 nM)
# How it was run: as §1
# [12] = test system: RARg:RXRa (NR concentration 270 nM, RXRa partner concentration 90 nM)
# How it was run: as §1
# [13] = test system: RARg homodimer (NR concentration 270 nM)
# How it was run: as §1
# [14] = test system: RXRa DBDmut IVT, anti-RXR (DBD mutation: RXRa K156A/R161A, NR concentration 90 nM)
# How it was run: as §1
# [15] = test system: RXRa homodimer (NR concentration 180 nM)
# How it was run: as §1
# [16] = test system: THRa:RXRa (NR concentration 90 nM, RXRa partner concentration 90 nM)
# How it was run: as §1
# [17] = test system: THRa homodimer (NR concentration 90 nM)
# How it was run: as §1
# [18] = test system: VDR homodimer (NR concentration 270 nM)
# How it was run: as §1
Sequence,PBM binding z-score [1],PBM binding z-score [2],PBM binding z-score [3],PBM binding z-score [4],PBM binding z-score [5],PBM binding z-score [6],PBM binding z-score [7],PBM binding z-score [8],PBM binding z-score [9],PBM binding z-score [10],PBM binding z-score [11],PBM binding z-score [12],PBM binding z-score [13],PBM binding z-score [14],PBM binding z-score [15],PBM binding z-score [16],PBM binding z-score [17],PBM binding z-score [18]
CAAACTAGGACAAGGTCAAAGTCGGTTTGTGCCA,5.64,5.61,1.68,1.21,2.27,4.44,1.41,4.44,0.511,3.83,3.66,4.2,3.68,2.27,4.36,3.84,2.86,3.88
TCTTGTACATCAAGCAGGTTAAGAAAGCCTGAGT,1.65,0.61,0.553,1.57,0.286,0.6,0.247,0.598,-0.095,0.538,0.323,0.395,0.0243,0.896,0.677,0.334,-0.0584,0.438
TCGAGTAGGTTAGTCGGCGCATTCAGCCAACATA,1.73,0.854,-1.61,-1.56,-0.687,-0.463,-0.787,-0.68,-0.479,-0.141,-0.408,-0.412,-0.662,-0.0124,-0.244,-0.542,-0.648,-0.26
CCTCGGAGGACAACAGGAAGTCAGAGCTGCCAGA,-0.28,-0.806,-1.35,-1.22,0.0465,-0.665,-0.485,-0.454,0.0942,0.863,0.0796,0.396,1.06,0.139,-0.479,0.205,-0.14,-0.542
CCTACTGGACCAAAGGTCATTGATTCCAATGCTC,3.51,5.62,0.797,0.872,3.81,5.47,3.17,5.95,2.78,4.48,4.9,5.27,4.97,1.85,6.4,3.46,1.67,3.18
ATACCAAGGTGATCGTGAGGTCGTTGATACTAAC,0.604,1.28,0.214,0.382,1.03,2.86,1.53,1.82,0.745,1.42,1.73,2.06,1.03,0.728,1.38,3.4,2.63,2.83
CGTCCAAGGTCAGCAGGCCAGTGAAAGCGACGTG,2.35,2.56,-0.196,-0.403,1.55,2.26,-0.0334,3.14,0.266,5.01,4.1,5.07,5.77,2.47,3.86,3.74,1.89,1.25
TAGCCTAGGTCGGATCGGGCCAGTATACGCTATA,-0.693,-0.327,-0.89,-0.506,-1.19,-0.228,-0.533,0.382,-0.683,0.204,0.206,0.17,0.282,-1.2,-0.0599,2.67,-0.787,-0.985
